Data reported in PubChem BioAssay AID1159580 (chemical genetic matrix, 2015).
Among all 5,500 compounds or so, about 2,000 (36%) were called active. Not shown: some 18% with an inconclusive outcome. Cut-off read from the data, not from the text of the source: active = normalized growth mostly below about 0.91 (no sharp cut-off); inconclusive = no clear call, values can overlap the other calls; inactive = mostly above about 0.92. The list shows a part of the results.

Test: chemical genetic growth profiling, strain panel (AID 1159580);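 note: tested at 20 µM; growth read once vehicle control cultures reached saturation at 30 °C; 1 = growth at the plate median or of vehicle wells; lower values mean less growth of the strain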
Details: S. cerevisiae deletion strains, growth OD

Measured: normalized growth

COc1cc2c(cc1OC)C1C(=O)c3ccc4c(c3OC1CO2)CCC(C)(C)O4 (stereo not drawn)
inactive: locus YBR021W, strain FUR4, active compounds read low 0.985 | locus YBR229C, strain ROT2, active compounds read low 1 | locus YCL029C, strain bik1, active compounds read low 1.04 | locus YDL035C, strain GPR1, active compounds read low 1.01 | locus YDL074C, strain BRE1, active compounds read low 0.993 | locus YDL101C, strain DUN1, active compounds read low 0.997 | locus YDL185W, strain tfp1, active compounds read low 1.03 | locus YDL192W, strain arf1, active compounds read low 1.01 | locus YDR101C, strain arx1, active compounds read low 0.997 | locus YDR162C, strain NBP2, active compounds read low 1.03 | locus YDR318W, strain mcm21, active compounds read low 1.01 | locus YDR388W, active compounds read low 1 | locus YDR502C, strain sam2, active compounds read low 1.02 | locus YEL061C, strain CIN8, active compounds read low 1 | locus YER110C, active compounds read low 1.02 | locus YER155C, strain BEM2, active compounds read low 0.996 | locus YER167W, strain BCK2, active compounds read low 0.999 | locus YGL078C, strain dbp3, active compounds read low 1.03 | locus YGL086W, strain mad1, active compounds read low 1.02 | locus YGL248W, strain PDE1, active compounds read low 0.99 | locus YGR078C, strain PAC10, active compounds read low 0.996 | locus YGR135W, strain pre9, active compounds read low 1.02 | locus YGR252W, strain gcn5, active compounds read low 0.957 | locus YHR030C, strain SLT2, active compounds read low 1.01 | locus YHR079C, strain IRE1 (second series), active compounds read low 1 | locus YHR094C, strain hxt1, active compounds read low 1.02 | locus YHR129C, strain ARP1, active compounds read low 1.01 | locus YHR200W, strain rpn10, active compounds read low 1 | locus YIL066C, strain RNR3, active compounds read low 1 | locus YIL073C, strain SPO22, active compounds read low 1.02 | locus YIL125W, strain kgd1, active compounds read low 1.02 | locus YIR030C, strain dcg1, active compounds read low 1 | locus YJL095W, strain BCK1, active compounds read low 1.01 | locus YJL134W, strain LCB3, active compounds read low 0.996 | locus YJL168C, strain set2, active compounds read low 1 | locus YJL187C, strain SWE1 (second series), active compounds read low 0.999 | locus YJR043C, strain POL32, active compounds read low 1.01 | locus YKL009W, strain mrt4, active compounds read low 1.03 | locus YKL068W, active compounds read low 1 | locus YKL085W, strain MDH1 (second series), active compounds read low 1.01 | locus YKL085W, strain MDH1, active compounds read low 1.01 | locus YKR001C, strain vps1, active compounds read low 0.994 | locus YLR039C, strain RIC1, active compounds read low 1.01 | locus YLR058C, strain SHM2, active compounds read low 0.999 | locus YLR102C, strain apc9, active compounds read low 1.01 | locus YLR262C, strain YPT6, active compounds read low 1.04 | locus YLR268W, strain sec22, active compounds read low 1.02 | locus YLR330W, strain CHS5, active compounds read low 1.01 | locus YLR342W, strain FKS1 (second series), active compounds read low 1 | locus YLR371W, strain rom2, active compounds read low 1.01 | locus YLR418C, strain cdc73, active compounds read low 1 | locus YML016C, strain PPZ1, active compounds read low 1 | locus YML032C, strain rad52, active compounds read low 1.02 | locus YML124C, strain tub3, active compounds read low 1 | locus YMR078C, strain ctf18, active compounds read low 0.997 | locus YMR223W, strain ubp8, active compounds read low 0.999 | locus YMR263W, strain SAP30, active compounds read low 0.998 | locus YMR307W, strain GAS1, active compounds read low 1 | locus YNL067W, strain RPL9B, active compounds read low 0.993 | locus YNL128W, strain TEP1, active compounds read low 1.03 | locus YNL153C, strain GIM3, active compounds read low 1.02 | locus YNL233W, strain BNI4, active compounds read low 0.982 | locus YNL250W, strain rad50, active compounds read low 1.02 | locus YNL271C, strain bni1, active compounds read low 1.03 | locus YNL298W, strain CLA4, active compounds read low 1.01 | locus YNL307C, strain MCK1, active compounds read low 1 | locus YNL322C, strain KRE1, active compounds read low 1 | locus YNR052C, strain pop2, active compounds read low 1.02 | locus YOL006C, strain TOP1, active compounds read low 0.984 | locus YOL012C, strain htz1 1.01 | locus YOL147C, strain pex11, active compounds read low 1 | locus YOR061W, strain CKA2, active compounds read low 1.01 | locus YOR069W, strain VPS5, active compounds read low 1 | locus YOR136W, strain idh2, active compounds read low 1.02 | locus YOR144C, strain elg1, active compounds read low 1.01 | locus YOR184W, strain ser1, active compounds read low 1.02 | locus YOR316C, strain cot1, active compounds read low 1.01 | locus YPL241C, strain CIN2, active compounds read low 0.993 | locus YPR119W, strain clb2, active compounds read low 1.02 | locus YPR141C, strain kar3, active compounds read low 1.01 | locus YPR163C, strain tif3, active compounds read low 1.01 | locus YPR167C, strain met16, active compounds read low 1 | strain wtn01, active compounds read low 1.02
